# In ChEMBL document CHEMBL1157539, “Thousands of chemical starting points for antimalarial lead identification” (Nature, 2010):
# How the values were obtained:
# Format in all cases: functional
# Plasmodium falciparum [1] = test: GSK_TCMDC: Inhibition of Plasmodium falciparum 3D7 in whole red blood cells, using parasite LDH activity as an index of growth. Test compounds present at 2uM
# Plasmodium falciparum [2] = test: GSK_TCMDC: Inhibition of Plasmodium falciparum Dd2 in whole red blood cells, using parasite LDH activity as an index of growth. Test compounds present at 2uM
# HepG2 = test: GSK_TCMDC: Percent inhibition of human HepG2 cell line. Test compounds present at 10uM.
Compound,Inhibition (Plasmodium falciparum [1]),Inhibition (Plasmodium falciparum [2]),Inhibition (HepG2)
COc1ccc(C(=O)CCc2ccc(O)cc2)cc1,96%,90%,0%
Cl.N#Cc1ccc2c(c1)CCN(CCC1CCC(NC(=O)c3cc4cccc(Cl)c4[nH]3)CC1)CC2 (centres undefined),99%,78%,34%
COc1ccc(Br)cc1C1C2C(=O)N(c3ccc(Br)cc3)C(=O)C2C2(C(=O)O)CC(OCc3ccccc3)CN12 (centres undefined),100%,99%,16%
C#CCCOc1ccc2ccccc2c1CNCCCCCCNCc1c(OCCC#C)ccc2ccccc12,100%,65%,100%
CN(C)CCOc1ccc(-c2cc(-c3ccncc3)c(-c3ccc(Cl)c(O)c3)o2)cc1.Cl,99%,93%,0%
CN1CCC(c2ccc(NC(=O)c3ccc(-c4cccc(C(F)(F)F)c4)o3)cc2)CC1,86%,23%,23%
Cc1noc(C)c1CN1Cc2ccccc2OC2(CCN(Cc3c[nH]c4cnccc34)CC2)C1.O=C(O)C(F)(F)F,89%,12%,19%
NS(=O)(=O)CCc1cccc(Nc2nccc(-c3c(-c4cccc(NC(=O)c5c(F)cccc5F)c4)nn4ccccc34)n2)c1,98%,97%,84%
Cc1ccc(-n2c(=O)c3c(n4c(SC(C)C)nnc24)-c2ccccc2CC32CCCCC2)cc1,95%,88%,8%
Fc1cccc(Nc2nc(NCc3ccc(Cl)c(Cl)c3)nc(Nc3cccc(F)c3)n2)c1,99%,7%,0%
Oc1cc2c(cc1CN1CCN(Cc3ccc(Cl)s3)CC1)CCC2,98%,76%,7%
Cc1cc(C(=O)OCC(=O)Nc2c(C)n(C)n(-c3ccccc3)c2=O)c(C)n1-c1ccc(F)cc1,100%,99%,0%
Cc1onc(-c2c(Cl)cccc2Cl)c1C(=O)NC1=NC(C)(C)ON1c1ccccc1,97%,36%,6%
Cc1cccc(Nc2nc3nonc3nc2Nc2cccc(Cl)c2Cl)c1C,91%,95%,88%
CCn1c(-c2nonc2N)nc2c(-c3cccc(Cl)c3)ncc(OCCCNCc3cnc(C)nc3N)c21.O=C(O)C(F)(F)F,93%,48%,21%
COc1ccc2[nH]ccc(=NN=Cc3cccc(F)c3)c2c1,100%,65%,13%
O=C(Nc1cc(C(F)(F)F)cc(C(F)(F)F)c1)N1CCC(CCN2CCC(c3c[nH]c4ccccc34)CC2)CC1,91%,16%,17%
COc1cccc2cc(C(=O)N[C@@H](CC(C)C)C(=O)NC(/C=N/NC(=O)c3ccccc3)CCc3ccccc3)oc12 (some centres undefined),88%,73%,8%
Cc1cccc(C)c1N1CCN(C2CCC(NC(=O)/C=C/c3ccccc3)CC2)CC1 (centres undefined),83%,34%,38%
Fc1ccc2[nH]c(-c3ccccc3)nc2c1CN1CCC(N2CCCC2)CC1.O=CO,100%,30%,2%
COc1ccc(CNCc2cccc(-c3ccc(-c4nc5cccc(C)c5[nH]4)s3)c2)cc1.O=C(O)C(F)(F)F,100%,65%,24%

Compound,Inhibition (Plasmodium falciparum [1]),Inhibition (Plasmodium falciparum [2]),Inhibition (HepG2)
COc1cc(CNCCCNc2nc3ncccc3[nH]2)c2[nH]cc(Br)c2c1,92%,3%,12%
O=C(Cc1ccc(NC(=O)c2ccc(O)c(-c3ccc(Cl)c(Cl)c3)c2)cc1)NCCN1CCOCC1,94%,24%,10%
CN(C)c1cc(NC(=O)Nc2ccccc2)c2ccccc2n1,100%,98%,11%
Cc1ccc(NC(=O)c2ccnc(N3CCN(c4ccncc4)CC3)c2)cc1F.O=C(O)C(F)(F)F,94%,12%,43%
CC(C)CCN1CCCN(Cc2ccc(C(=O)Nc3ccc(Cl)cc3)cc2)CC1.O=C(O)C(F)(F)F,94%,15%,46%
CCc1ccc(CN2CCC(CNC(=O)c3cc(-c4ccccc4F)cs3)C2)cc1.O=C(O)C(F)(F)F (centres undefined),100%,3%,29%
CC(N)(Cc1ccc(O)cc1)c1nnn[nH]1 (centres undefined),93%,2%,7%
Cl.c1ccc(-c2cc(NCCCCNc3cc(-c4ccccc4)nc4ccccc34)c3ccccc3n2)cc1,100%,97%,70%
Fc1cccc2sc(Nc3nc(-c4ccccn4)cs3)nc12,95%,97%,30%
COc1ccc(N2CCN(CCCCNC(=O)c3ccc(NC(=O)c4ccc(Cl)cc4)cc3)CC2)c(C)c1,100%,51%,42%
COc1cc2c(cc1N1CC(C)NC(C)C1)N(C(=O)c1ccc(-c3ccc(-c4ncc[nH]4)cc3C)cc1)CC2 (centres undefined),98%,58%,7%
O=C(O)C(F)(F)F.O=S(=O)(NCCN1CCCC1)c1ccc(-c2cccc(CNCCc3cccs3)c2)s1,99%,44%,39%
CCOC(=O)C(=O)N1c2ccc(OCC)cc2-c2c(ssc2=S)C1(C)C,99%,100%,5%
Cc1ccccc1C1CCN(C2CCC(NC(=O)/C=C/c3ccc4c(c3)OC(F)(F)O4)CC2)CC1 (centres undefined),100%,39%,75%
OC(CNc1cccc(Cl)c1)Cn1c2ccc(Cl)cc2c2cc(Cl)ccc21 (centres undefined),95%,33%,8%
COc1ccc(Nc2nccc(-c3ccc4ccnc(NCCCCN)c4c3)n2)cc1,95%,47%,15%
N=c1[nH]c2cccc3ccc4cccc1c4c32,100%,69%,26%
O=C(c1ccccc1[N+](=O)[O-])N(Cc1ccccc1)c1ccccn1,91%,0%,0%
O=C(c1cc(-c2cccs2)n[nH]1)N1CCN(S(=O)(=O)c2ccc(Cl)cc2)CC1,96%,95%,0%
C=CCOC(=O)N1CCC(CNCc2ccc(-c3ccc(-c4nc5cc(C(F)(F)F)ccc5[nH]4)cc3)cc2)C1.O=C(O)C(F)(F)F (centres undefined),100%,98%,44%
CN(C)c1cc2c(Nc3ccc4nc(Cc5ccccc5)[nH]c4c3)ncnc2cn1 [GW301888X],85%,29%,11%

Compound,Inhibition (Plasmodium falciparum [1]),Inhibition (Plasmodium falciparum [2]),Inhibition (HepG2)
CCCCN(C)CC#Cc1ccc2[nH]c(C)c(Cl)c(=O)c2c1,98%,97%,0%
CCOP(=O)(OCC)c1ccc(OC)c(-c2ccc[nH]2)c1,95%,10%,0%
N=C(N)NCCN(Cc1ccccc1)c1ccc(Cl)cc1,100%,99%,0%
NC1=NC2(CCCCC2)N(OCCCCCCc2ccccc2)C(N)=N1,100%,69%,73%
Cc1cc(Nc2ccc(C(C)(C)C)cc2)c2[nH]ncc2n1.Cl,83%,63%,31%
CCN(CCCN1CCCCC1)c1cc(C)nc(Nc2cccc(C(F)(F)F)c2)n1.O=C(O)C(F)(F)F,100%,88%,25%
Cn1cnc(CCNC(=O)c2ccc(-c3cccc(-c4nc5ccccc5[nH]4)c3)cc2)c1,93%,14%,1%
O=C(N[C@H]1CCN(Cc2ccc(OC3CCN(Cc4ccccc4)CC3)cc2)C1)c1ccc(Cl)c(Cl)c1.O=C(O)C(F)(F)F,90%,6%,37%
CCCCNc1c(CC)c(C)c(C#N)c2nc3ccccc3n12,100%,100%,3%
CCOc1cc(C(C)C)ccc1C1CCN(CCCCNC(=O)c2ccc(NC(=O)c3ccc(Cl)cc3)cc2)CC1,100%,98%,32%
COc1cccc(C(=O)NC(NC(=S)Nc2ccc(OC)cc2[N+](=O)[O-])C(Cl)(Cl)Cl)c1 (centres undefined),99%,49%,9%
c1ccc(COc2ccc(Nc3ncnc4cnc(-c5ccc(CNc6cccnc6)o5)cc34)cc2)cc1,96%,19%,2%
NC(=O)C1CCN(Cc2cccc(-c3cccc(-c4nc5cc(F)ccc5[nH]4)c3)c2)CC1.O=C(O)C(F)(F)F,100%,7%,15%
Cc1cccc2nc(-c3ccc(-c4cccc(CN5CCCC(N)C5)c4)s3)[nH]c12.O=C(O)C(F)(F)F (centres undefined),100%,94%,17%
Cc1ccc(C2(CN3CCC(NC(=O)c4cc[nH]n4)CC3)CCCCC2)cc1,97%,96%,0%
O=C(Nc1nc(-c2ccccn2)cs1)c1ccccc1COc1ccccc1,83%,42%,34%
c1cc(CNC2Cc3ccc(-c4cccs4)cc3C2)cc(-n2ccnc2)c1 (centres undefined),100%,63%,0%
O=C(Nc1cccc(Cl)c1)c1cnc(N2CCN(c3ccncc3)CC2)c(Cl)c1.O=C(O)C(F)(F)F,100%,97%,54%
C=CCOc1ccc(CNC2CCN(Cc3ccccc3)CC2)cc1Br.O=C(O)C(=O)O,92%,8%,9%
CCc1c(C(=O)NC2CCC(N3CCC(c4ccccc4C)CC3)CC2)[nH]c2ccc(Br)cc12 (centres undefined),100%,99%,81%
Cc1cccc2nc(-c3cccc(-c4cccc(NC(=O)COc5ccccc5C(N)=O)c4)c3)[nH]c12,100%,88%,22%
